Results from PubChem BioAssay (Tox21).
Records with an inconclusive call do not appear. A call without a number means that no potency is given here. A number with no mark means an inactive call. Activity calls are given as the source filed them. The call rests on the fitted dose curve; in most records, active means well fitted curve in the direction sought with a large enough effect in the repeat runs; inconclusive means weak or mixed curves; inactive means no such curve, though single readings can be large; an effect the other way counts as inactive or inconclusive.

Columns and labels:
[1] = qHTS assay to identify small molecule agonists of the RXR signaling pathway - cell viability counter screen (AID 1159529);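 further: HEK 293T cells carrying an RXR-alpha UAS beta-lactamase reporter; nearly all actives have a fitted effect of over 50% in size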
Method in brief: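 In this parallel viability measure, GeneBLAzer RXR-alpha HEK 293T cells (2% charcoal-stripped FBS) were given a 5 hr preincubation, treated with compounds 16 hr at 37 C, and read by CellTiter-Glo luminescence.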

[2] = qHTS assay to identify small molecule antagonists of the retinoid acid receptor (RAR) signaling pathway - cell viability counter screen (AID 1159551); further: nearly all actives have a fitted effect of over 35% in size
Method in brief: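 Viability of C3RL4 cells is quantified from ATP by luminescence after 6 h treatment at 37 C with compounds and 1 uM retinol.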

[3] = qHTS assay to identify small molecule antagonists of the retinoic acid receptor (RAR) signaling pathway (AID 1159552; further: nearly all actives have a fitted effect of over 50% in size)
Method in brief: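 C3RL4 RARE-luc cells, overnight plating; retinol 1 uM final added right after compound; 6 hr 37 C; luciferase read at 30 min RT.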

[4] = qHTS assay to identify small molecule agonists of the retinoic acid receptor (RAR) signaling pathway (AID 1159553); details: C3RL4 RARE luciferase reporter, agonist, 6 h; activation: at 73.3 µM (top of the series)
Method in brief: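 Compounds dissolved in DMSO were pinned onto C3RL4 cells seeded the previous day, and plates were held 6 hr at 37 C. RARE-driven luciferase output was then read by luminescence.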

[5] = qHTS assay to identify small molecule antagonists of the estrogen related receptor (ERR) signaling pathway from Tox21 library - cell viability counter screen (AID 1224834); further: nearly all actives have a fitted effect of over 30% in size
Method in brief: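 In this quantitative HTS format, ERR cells receive compounds in DMSO and are incubated for 17.5 h at 37 C. Live-cell protease activity is then detected with CellTiter-Fluor.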

[6] = molecular target: Luciferin 4-monooxygenase (Photinus pyralis) (UniProt P08659); test: qHTS assay to identify small molecule inhibitors of firefly luciferase (AID 1224835); further: nearly all actives have a fitted effect of over 25% in size; further: potency means the concentration at half of the fitted maximal effect
Luciferin 4-monooxygenase (Photinus pyralis), sequence (P08659 whole entry, looked up): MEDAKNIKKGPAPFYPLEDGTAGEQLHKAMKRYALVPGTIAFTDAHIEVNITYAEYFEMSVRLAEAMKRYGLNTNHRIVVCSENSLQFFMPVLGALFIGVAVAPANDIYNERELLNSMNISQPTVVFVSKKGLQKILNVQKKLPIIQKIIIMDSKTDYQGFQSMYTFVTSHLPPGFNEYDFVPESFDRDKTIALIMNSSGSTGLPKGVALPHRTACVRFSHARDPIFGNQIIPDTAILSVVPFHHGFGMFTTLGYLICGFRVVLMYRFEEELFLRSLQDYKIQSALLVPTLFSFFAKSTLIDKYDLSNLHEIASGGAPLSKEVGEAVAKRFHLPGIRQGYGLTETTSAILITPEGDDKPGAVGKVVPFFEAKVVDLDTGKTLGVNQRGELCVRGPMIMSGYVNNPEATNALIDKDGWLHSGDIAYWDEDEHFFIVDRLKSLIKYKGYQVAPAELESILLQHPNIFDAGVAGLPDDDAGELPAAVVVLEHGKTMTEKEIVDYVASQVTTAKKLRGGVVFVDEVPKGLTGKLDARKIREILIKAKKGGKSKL
Method in brief: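 Biochemical qHTS: compounds run as interplate titrations against purified firefly enzyme, with D-luciferin and ATP each at its KM concentration. Light output recorded by CCD imaging.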

[7] = qHTS assay to identify small molecule agonists of the constitutive androstane receptor (CAR) signaling pathway - cell viability counter screen (AID 1224836); further: nearly all actives have a fitted effect of over 45% in size
Method in brief: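 Using CellTiter-Fluor, viability of HepG2 cells harbouring hCAR and CYP2B6-2.2kb was measured following 23 h incubation with a 15-concentration compound series plus PK11195 (0.75 uM final).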

[8] = qHTS assay to identify small molecule antagonists of the constitutive androstane receptor (CAR) signaling pathway - cell viability counter screen (AID 1224837); further: nearly all actives have a fitted effect of over 45% in size
Method in brief: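 In quantitative HTS format, compounds at 15 concentrations were applied to HepG2 cells double-transfected with hCAR and CYP2B6-2.2kb under 50 nM CITCO stimulation; live-cell protease activity was read after 23 hr via CellTiter-Fluor.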

SMILES	activity change, negative = cytotoxicity [1]	activity change, negative = cytotoxicity [2]	activity, negative = inhibition [3]	activation [4]	viability change, negative = cytotoxic [5]	activity change, negative = inhibition [6]	viability change, negative = cytotoxic [7]	activity change, negative = cytotoxicity [8]	outcome [1]	outcome [2]	Potency [3]	Potency [4]	Potency [5]	Potency [6]	outcome [7]	Potency [8]
C=CCCCCCCCCCCC	0.762% [at 6.97 µM]	5.5% [at 8.39 µM]	18.9% [at 8.39 µM]	0.0107% [at 8.36 µM]	0.22% [at 8.39 µM]	6.44% [at 10.5 µM]	-0.862% [at 8.39 µM]	6.96% [at 8.39 µM]								
CCCO									inactive	inactive	inactive	inactive	inactive	inactive	inactive	inactive
CCCCC(C)C(=O)O (stereo not drawn)									inactive	inactive	inactive	inactive	inactive	inactive	inactive	inactive
SCCSCCS									inactive	inactive	inactive	inactive	inactive	inactive	inactive	inactive
O=C(O)CCNC(=O)c1ccccc1									inactive	inactive	inactive	inactive	inactive	inactive	inactive	inactive
Nc1cc(S(=O)(=O)O)ccc1S(=O)(=O)O									inactive	inactive	inactive	inactive	inactive	inactive	inactive	inactive
C[N+](C)(C)CC(O)CCl (stereo not drawn)									inactive	inactive	inactive	inactive	inactive	inactive	inactive	inactive
C=C(C)C(=O)OC1CC(C)CC(C)(C)C1 (stereo not drawn)									inactive	inactive	inactive	inactive	inactive	inactive	inactive	inactive
O=C(COCCOCCOCC(=O)Nc1c(I)cc(I)c(C(=O)O)c1I)Nc1c(I)cc(I)c(C(=O)O)c1I									inactive	inactive	inactive	inactive	inactive	inactive	inactive	inactive
CCCCCCCCC(=O)OCC									inactive	inactive	inactive	inactive	inactive	inactive	inactive	inactive
C[C@H](CCC(=O)O)[C@H]1CC[C@H]2[C@@H]3[C@H](O)C[C@@H]4C[C@H](O)CC[C@]4(C)[C@H]3C[C@H](O)[C@]12C									inactive	inactive	inactive	inactive	inactive	inactive	inactive	inactive
Cc1cc(O)c2c(c1)C(=O)c1cccc(O)c1C2=O									inactive	inactive	inactive	inactive	inactive	inactive	inactive	inactive
O=C(O)c1ccc(OCCN2CCCCC2)cc1									inactive	inactive	inactive	inactive	inactive	inactive	inactive	inactive
Cc1ccc(C(=O)C(=O)O)cc1C									inactive	inactive	inactive	inactive	inactive	inactive	inactive	inactive
CCOC(=O)C(C)(C)C									inactive	inactive	inactive	inactive	inactive	inactive	inactive	inactive
CCC1COC(=O)O1 (stereo not drawn)									inactive	inactive	inactive	inactive	inactive	inactive	inactive	inactive
CC(=O)/C=C/c1ccco1									inactive	inactive	inactive	inactive	inactive	inactive	inactive	inactive
COc1cc(C=O)ccc1OC(=O)C(C)C									inactive	inactive	inactive	inactive	inactive	inactive	inactive	inactive
O=C(Oc1ccccc1C(=O)O)c1ccccc1O									inactive	inactive	inactive	inactive	inactive	inactive	inactive	inactive
CC(C)CCC(=O)CCC(C)C									inactive	inactive	inactive	inactive	inactive	inactive	inactive	inactive
CCC(C)(CCC(C)C)C(=O)[O-].CCC(C)(CCC(C)C)C(=O)[O-].[Zn+2] (stereo not drawn)									inactive	inactive	inactive	inactive	inactive	25.2 µM (active)	inactive	inactive
C[C@H]1O[C@H](O[C@H]2[C@H](O)[C@@H](O)[C@@H](O[C@H]3[C@H](O)[C@@H](O)[C@H](O)O[C@@H]3CO)O[C@@H]2CO)[C@H](O)[C@@H](O)[C@@H]1N[C@H]1C=C(CO)[C@@H](O)[C@H](O)[C@H]1O									inactive	inactive	inactive	inactive	inactive	inactive	inactive	inactive
CO/N=C(/C(=O)N[C@@H]1C(=O)N2C(C(=O)O)=C(Cn3nnc(C)n3)CS[C@H]12)c1csc(N)n1									inactive	inactive	inactive	inactive	inactive	inactive	inactive	inactive
C=CCOCC(O)CCl (stereo not drawn)									inactive	inactive	inactive	inactive	inactive	inactive	inactive	inactive
CC(C)CCO									inactive	inactive	inactive	inactive	inactive	inactive	inactive	inactive
CCc1nccnc1C									inactive	inactive	inactive	inactive	inactive	inactive	inactive	inactive
